PGK inhibitor = blocks T. brucei phosphoglycerate kinase | P07378 | PGK/GAPDH coupled, Kinase-Glo luminescence, 60 min | Potency, µM (top dose mostly 57.5 µM), inactives show at the top dose activity change, negative = inhibition, most hits filed as inhibitors | 0.043% of 380,000 active | AID 602233; further: potency means the concentration at half of the fitted maximal effect; nearly all actives have a fitted effect of over 60% in size
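Luminescent ATP detection (Kinase-Glo Plus) follows a 60-minute room-temperature incubation, with wells lacking PGK as controls. Buffer: 100 mM TEA (pH 7.6), 5 mM MgCl2, 0.01% Tween-20. Coupling enzyme GAPDH (100 nM final) supplies unstable 1,3-BPG in-well.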
PI5P4Ka inh = PI5P4K alpha (human) kinase inhibition; PI5P4Kalpha enzyme, ADP-Glo luminescence, 60 min; hits give low values; max response, %; 1.2% of 330,000 active; AID 652105; active means max response of -50% or lower; inconclusive means between -30% and -50%; inactive means -30% or higher; further: value at the top dose of about 77 µM
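Compounds were pin-transferred onto PI5P4Kalpha and substrate in HEPES pH 7.4 buffer with EGTA, CHAPS and 5% DMSO. ATP (5 microM final) started the reaction, which ran 60 minutes at room temperature before ADP-Glo detection.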
Tb PFK block = T. brucei PFK enzyme inhibition; O15648; T. brucei PFK, ADP-Glo luminescence; Potency, µM (titrated, usually from 57.5 µM), inactives show at the top dose activity, negative = inhibition, hits mostly inhibitors; 0.17% of 330,000 active;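 further: potency means the concentration at half of the fitted maximal effect; 0% = uninhibited 1x PFK enzyme wells and -100% = no-enzyme wells; nearly all actives have a fitted effect of over 60% in size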
Target sequence (O15648 whole entry, looked up): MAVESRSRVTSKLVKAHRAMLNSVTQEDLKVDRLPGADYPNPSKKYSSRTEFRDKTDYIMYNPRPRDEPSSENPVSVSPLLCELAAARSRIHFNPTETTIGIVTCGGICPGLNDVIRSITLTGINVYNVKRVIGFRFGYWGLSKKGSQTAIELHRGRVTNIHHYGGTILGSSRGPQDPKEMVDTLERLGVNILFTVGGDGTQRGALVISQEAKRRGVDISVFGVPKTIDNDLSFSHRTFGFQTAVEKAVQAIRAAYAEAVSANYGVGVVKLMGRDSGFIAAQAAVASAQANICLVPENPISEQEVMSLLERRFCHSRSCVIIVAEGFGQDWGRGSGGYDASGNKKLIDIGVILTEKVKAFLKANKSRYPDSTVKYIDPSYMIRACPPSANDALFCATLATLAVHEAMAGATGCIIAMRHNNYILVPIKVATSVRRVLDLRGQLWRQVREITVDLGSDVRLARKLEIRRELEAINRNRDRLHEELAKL
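Activity is normalized to no-enzyme wells (full inhibition) and 1.25 nM enzyme wells (no inhibition). Reaction: 0.5 mM F6P, 0.1 mM ATP, 45 min RT, ADP-Glo luminescence; concentration-response curves fitted and classed by quality.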
PI4K2A inh = PI4K2A (human) kinase inhibition. Q9BTU6. 0.13% of 420,000 active. activity change, negative = inhibition, % at 76.9 µM. purified PI4K2A, ADP-Glo luminescence, 1 h; hits give low values. AID 1346378; in the data active means activity change below about -50%; inconclusive means mostly about -30% to -49%;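 further: -100% = wells without enzyme as full effect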
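ADP-Glo luminescence measured ADP generated by PI4K2A enzyme (4 ug/mL before mixing) with 1.2 mM PI substrate (pre-mix) and 300 microM ATP (pre-mix). Tris pH7.5 buffer with MgCl2, Triton X-100; 1 h reaction at ambient temperature.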
Pin1 inh = blocks the human prolyl isomerase Pin1; Q13526; Pin1 FP peptide displacement, HiFluor488, 10 min; Potency, µM (top dose mostly 115 µM), without a hit: at the highest dose activity, negative = inhibition, most hits filed as inhibitors; 0.009% of 390,000 active; active means well fitted inhibition curve with a large enough effect in the polarisation, with a control signal flat, not every such curve was filed as active; inconclusive means small, poorly fitted or top-dose-only effect, or effect the other way, or a change in a side signal; inactive means no such curve, though single readings can be large or run the other way; the % refers to the polarisation; further: potency means the concentration at half of the fitted maximal effect
Target sequence (Q13526 whole entry, looked up): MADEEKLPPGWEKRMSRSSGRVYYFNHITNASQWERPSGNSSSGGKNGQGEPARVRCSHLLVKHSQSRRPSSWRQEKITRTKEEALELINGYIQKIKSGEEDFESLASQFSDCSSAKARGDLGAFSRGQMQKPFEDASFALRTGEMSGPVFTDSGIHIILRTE
Starred values were filed as active, the others as inactive. The full list was thinned out, with hits kept by preference. Unless noted, the call rests on the fitted dose curve; in most records, active means well fitted curve in the direction sought with a large enough effect; inconclusive means small, poorly fitted or top-dose-only effect, or another doubt; inactive means no such curve, though single readings can be large; an effect the other way counts as inactive or inconclusive. Unless noted, on the % scale 0 is the no-effect control and ±100 the full control effect.

How did O=C(O)c1ccc2c(c1)S(=O)(=O)c1cc(N3CCN(c4ncccn4)CC3)ccc1C2=O do in these assays?
PGK inhibitor: 5%; PI5P4Ka inh: -57*; PI4K2A inh: 4

How did CCc1ccc(Nc2ccc3nonc3c2[N+](=O)[O-])cc1 do in these assays?
PGK inhibitor: -6%; PI5P4Ka inh: 1; PI4K2A inh: -11; Pin1 inh: -4%

How did S=c1[nH]nc(-c2ccncc2)n1/N=C/C=C/c1ccco1 do in these assays?
PGK inhibitor: -6%; PI5P4Ka inh: inconclusive; Tb PFK block: inconclusive; PI4K2A inh: -4; Pin1 inh: inconclusive

What do the screens show for `CC[C@H](C)/C=C(C)/C=C/C1=CC2=CC(=O)[C@]3(C)OC(=O)[C@@H](C(C)=O)[C@@H]3C2=CO1`?
PGK inhibitor: 0%; PI5P4Ka inh: -60*; Tb PFK block: -15%; PI4K2A inh: -7; Pin1 inh: inconclusive

Results for COC(=O)[C@]12C[C@H](CC(=O)NCCCCc3ccccc3)C(=O)N(Cc3ccco3)C1=C[C@H](C(C)(C)C)O[C@@H]2C ?
PI4K2A inh: 0

How did O=C(CCS(=O)(=O)c1ccc2c(c1)NC(=O)CS2)NCCc1ccccc1 do in these assays?
PGK inhibitor: 7%; PI5P4Ka inh: -1; Tb PFK block: 9%; PI4K2A inh: 3; Pin1 inh: 5%

What do the screens show for `COc1ccc2c(c1)c(=O)oc1c(C)c(OCc3ccc(C(=O)O)cc3)ccc12`?
PGK inhibitor: -11%; PI5P4Ka inh: inconclusive; Tb PFK block: -3%; PI4K2A inh: -5; Pin1 inh: 75%

What do the screens show for `CC(=C(CCOC(=O)C(C)C)SSC(CCOC(=O)C(C)C)=C(C)N(C=O)Cc1cnc(C)nc1N)N(C=O)Cc1cnc(C)nc1N`?
PI4K2A inh: -3

What do the screens show for `CCc1ccc2[nH]c(=O)c(C(c3nnnn3CCOC)N3CCN(c4ccc(F)cc4)CC3)cc2c1` (stereo not drawn)?
PGK inhibitor: -3%; PI5P4Ka inh: 11; Tb PFK block: 4%; PI4K2A inh: -6; Pin1 inh: 2%

How did CCCn1c(-c2ccc(OC)cc2)nc2c(=O)n(C)c(=O)[nH]c21 do in these assays?
PGK inhibitor: inactive; PI5P4Ka inh: -51*; Tb PFK block: -1%; PI4K2A inh: 0; Pin1 inh: 0%

What do the screens show for `O=S(=O)(c1cccc(C(F)(F)F)c1)n1c(/C=C/c2ccccc2)nc2ccccc21`?
PGK inhibitor: inactive; PI4K2A inh: -61*; Pin1 inh: -2%

Results for O=C1C=C(NCc2ccccc2)c2ccccc2C1=O ?
PGK inhibitor: inconclusive; PI5P4Ka inh: 2; Tb PFK block: 4%; PI4K2A inh: -64*; Pin1 inh: inconclusive

Results for COC(=O)COc1c(/C=C\c2nc(O)c([N+](=O)[O-])c(=O)[nH]2)cccc1OC ?
PGK inhibitor: -7%; PI5P4Ka inh: -20; Tb PFK block: 1%; PI4K2A inh: -8; Pin1 inh: -7%

What do the screens show for `Cn1c(=O)[nH]c(=O)c2c1[nH]c(=S)n2CCCc1ccccc1`?
PGK inhibitor: -8%; PI5P4Ka inh: -52*; Tb PFK block: -4%; PI4K2A inh: -10; Pin1 inh: -1%

How did C(=C\c1ccco1)/c1nc2ccccc2[nH]1 do in these assays?
PGK inhibitor: -29%; PI5P4Ka inh: -16; Tb PFK block: -19%; PI4K2A inh: -23; Pin1 inh: 25%

What do the screens show for `O=C(CCN1C(=O)/C(=C/c2cccs2)SC1=S)Nc1ccc(C(=O)O)c(O)c1`?
PGK inhibitor: -13%; PI5P4Ka inh: -58*; Tb PFK block: 0%; PI4K2A inh: -5; Pin1 inh: 3%

How did Clc1ccc2c(N/N=C/c3ccccc3Br)ccnc2c1 do in these assays?
PGK inhibitor: -1%; PI5P4Ka inh: -27; Tb PFK block: -3%; PI4K2A inh: 3; Pin1 inh: 4%

What do the screens show for `Cc1nnc(N2CCN(c3ccccc3)CC2)[nH]c1=O`?
PGK inhibitor: -11%; PI5P4Ka inh: -55*; Tb PFK block: 6%; PI4K2A inh: 2; Pin1 inh: -6%

Results for O=C(NN1C(=O)/C(=C/C=C/c2ccco2)SC1=S)c1ccccc1O ?
PGK inhibitor: inconclusive; PI5P4Ka inh: -78*; Tb PFK block: -23%; PI4K2A inh: -24; Pin1 inh: 11%

Results for COc1cc(/C=C2\SC(=Nc3cccnc3)NC2=O)cc(OC)c1OC ?
PGK inhibitor: -12%; PI5P4Ka inh: -89*; Tb PFK block: -1%; PI4K2A inh: -3; Pin1 inh: inconclusive

What do the screens show for `O=C1NN(c2ccccc2)C(=O)/C1=C/c1ccc(-c2ccc(C(=O)O)cc2)o1`?
PGK inhibitor: -18%; PI5P4Ka inh: inconclusive; Tb PFK block: 1%; PI4K2A inh: 0; Pin1 inh: inconclusive

How did CCCCS(=O)(=O)N[C@@H](Cc1ccc(OCCCCC2CCNCC2)cc1)C(=O)O do in these assays?
PI4K2A inh: -1

What do the screens show for `Oc1c(Br)cc(/C=N/n2c(-c3ccccc3)n[nH]c2=S)c(O)c1Br`?
PGK inhibitor: -14%; PI5P4Ka inh: -85*; Tb PFK block: 2%; PI4K2A inh: -4; Pin1 inh: -18%

What do the screens show for `COc1ccc(NC(=O)Cn2ncc(Cl)c(Cl)c2=O)cc1S(=O)(=O)N1CCOCC1`?
PGK inhibitor: -18%; PI5P4Ka inh: -78*; Tb PFK block: 0%; PI4K2A inh: inconclusive

What do the screens show for `NC1=NC(=O)/C(=C/c2cc(Br)c(O)c(Br)c2)S1`?
PGK inhibitor: -5%; PI5P4Ka inh: -89*; Tb PFK block: 21%; PI4K2A inh: 11; Pin1 inh: inconclusive

How did O=[N+]([O-])c1ccc(O)c(/C=N/Nc2ncnc3c2cnn3-c2ccccc2)c1 do in these assays?
PGK inhibitor: -1%; PI5P4Ka inh: -75*; Tb PFK block: 0%; PI4K2A inh: 0; Pin1 inh: 6%

Results for CN(C(=O)C1CCN(c2cncnc2)CC1)C1CCCCC1 ?
PI4K2A inh: -3

Results for COCCn1c(NC(=S)NC(=O)C2CC2)cc(=O)[nH]c1=O ?
PGK inhibitor: -3%; PI5P4Ka inh: -60*; Tb PFK block: -6%; PI4K2A inh: -3; Pin1 inh: -7%

Results for O=C(O)c1ccc(-c2nc(-c3cccc(C(F)(F)F)c3)cs2)cc1 ?
PGK inhibitor: 0%; PI5P4Ka inh: -18; Tb PFK block: 3%; PI4K2A inh: 3; Pin1 inh: 1%

Results for O=C(Nc1ccc(O)c2ncccc12)c1ccccc1F ?
Pin1 inh: -7%

How did CN(CC(=O)Nc1n[nH]c(=S)s1)S(=O)(=O)c1cccc2cccnc12 do in these assays?
PI5P4Ka inh: -57*; Tb PFK block: -12%; PI4K2A inh: -4; Pin1 inh: -17%

Results for Cc1ccc(-n2c(SCC(=O)Nc3ccccc3-c3ccccc3)nnc2-c2cccnc2)cc1 ?
PI4K2A inh: -8

Results for CC1(C)S[C@@H]2[C@H](NC(=O)C(c3ccccc3)S(=O)(=O)O)C(=O)N2[C@H]1C(=O)O (stereo partly drawn) ?
PI4K2A inh: 1

How did O=C(CN1C(=O)S/C(=C\c2cc(Cl)c(O)c(Cl)c2)C1=O)Nc1ccccc1 do in these assays?
PGK inhibitor: -12%; PI5P4Ka inh: -86*; Tb PFK block: -2%; PI4K2A inh: 4; Pin1 inh: inconclusive

Source: PubChem BioAssay
